Measured values taken from PubChem BioAssay AID2016 (NMMLSC, 2009).
Out of some 330,000 compounds screened, about 1,700 (0.52%) were called active. This excerpt belongs to a sample that is enriched for actives. A number with no mark means an inactive call.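 The calls were made as follows: active = GFP response versus DMSO above a set limit, roughly screen mean plus 3 SD (cut at about 180% in these data); inconclusive = fewer than 70 cells counted for a yeast strain; inactive = the rest.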

Assay: modulators of MEP2-GFP levels in yeast, primary screen, S. cerevisiae, multiplex flow cytometry, MLPCN library (AID 2016);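 also: median GFP fluorescence of the barcode-gated MEP2-GFP cells per well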
Settings: S. cerevisiae MEP2-GFP strain, 3 h, at 10 µM, stronger effect = higher value, 100% = DMSO control level

SMILES	GFP response vs DMSO
COCC1CCN(C(=O)c2ccc3oc(Cc4ccccc4)nc3c2)C1 (stereo unspecified)	101%
Cc1nc2c(ncn2-c2ccccc2)c(=O)n1NC(=O)CN1CCCC1	194% [may fluoresce violet] (active)
O=S(=O)(NCC1CN(S(=O)(=O)c2ccc3c(c2)OCCO3)C1)c1c(F)cccc1F	103%
Cc1cc(=O)oc2c3c(cc(OCC(=O)NCc4ccccn4)c12)OC(C)(C)CC3	100%
CCOC(=O)c1cnc(SCC(=O)Nc2cccc(OC)c2)nc1N	90.7%
O=c1c(-c2cccc(Cl)c2)c[nH]n1-c1ccccc1	193% [may fluoresce violet] (active)
COc1cccc(-n2c(SCC(=O)NC3CCS(=O)(=O)C3)nc3ccccc3c2=O)c1 (stereo unspecified)	109%
Brc1ccccc1C1Nc2cccc3cccc(c23)N1	104%
CC(=O)Nc1ccc(NC(=O)CC2CCCC2)cc1	779% [may fluoresce violet] (active)
CCOC(=O)N1CCN(C(=O)COc2ccc(Br)cc2)CC1	104%
Cc1cc(C)c(S(=O)(=O)NCCCN2CCOCC2)cc1Br	103%
COc1ccccc1NS(=O)(=O)c1ccc(C)c(C(=O)NCC(c2ccco2)N(C)C)c1 (stereo unspecified)	104%
CCc1noc(C)c1C(=O)NNC(=O)c1ccc(F)cc1	100%
CC(=O)NC(CC(=O)Nc1ccc(S(=O)(=O)N2CCOCC2)cc1)c1ccccc1 (stereo unspecified)	95.3%
CSc1ncccc1C(=O)NCc1ccccc1Cl	107%
COc1ccc(CCNC(=O)c2ccccc2-c2ccccc2C(=O)O)cc1OC	93%
O=C(NCc1ccncc1)C1CCN(C(=O)c2cccc(Cl)c2)CC1	465% [may fluoresce violet] (active)
Cc1nccn1CC(=O)N/N=C/c1ccc(O)c(O)c1	105%
Cc1nc(-c2ccc(F)cc2)c(CC(=O)Nc2cc(S(=O)(=O)N3CCCCC3)ccc2C)s1	105%
COc1cc(C(=O)Nc2cc(C(F)(F)F)ccc2N2CCOCC2)ccc1O	106%
NC(=O)C1CCN(C(=O)/C(=C/c2ccco2)NC(=O)c2ccccc2)CC1	215% [may fluoresce violet] (active)
CCOC(=O)c1c(NC(=O)CSc2nnc(CN3CCOCC3)n2C)sc2c1CCCC2	99.8%
COc1ccc(C(=O)NN(C)c2nc(-c3ccccc3)cc(C)c2S(C)(=O)=O)cc1	287% [may fluoresce violet] (active)
Cc1cc(C)cc(N(CC(=O)NC2CCCC2)C(=O)CCC(=O)Nc2cc(C)on2)c1	327% [may fluoresce violet] (active)
O=C(Nc1ccccc1)c1ccc2nsnc2c1	100%
CC(C)(C)NC(=O)C(c1ccco1)N(Cc1ccc2c(c1)OCO2)C(=O)Cn1nnc2ccccc21 (stereo unspecified)	101%

SMILES	GFP response vs DMSO
O=C(Cn1ncc(N2CCCC2)c(Br)c1=O)c1ccc(Cl)cc1	98.2%
O=C(Nc1ccc(N2CCOCC2)c(Cl)c1)c1ccc(S(=O)(=O)N2CCOCC2)cc1	95.7%
O=C(c1ccncc1)c1ccc([N+](=O)[O-])cc1	90.2%
CCOc1ccc(NS(=O)(=O)c2ccc(C(=O)NCC(c3ccccc3OC)N3CCCC3)cc2)cc1 (stereo unspecified)	102%
Cc1cc(=O)oc2cc(NC(=O)C3CC(=O)N(Cc4ccccc4)C3)ccc12 (stereo unspecified)	559% [may fluoresce violet] (active)
COc1ccc(CCNC(=S)N2CCN(S(=O)(=O)c3ccc(F)cc3)CC2)cc1	103%
COc1ccc(C(=O)NC2CC2)cc1OC1CCN(Cc2ccc(SC)cc2)CC1	112%
O=C(O)c1ccc(S(=O)(=O)N2CCOCC2)o1	264% [may fluoresce violet] (active)
COc1ccc2c(c1)C(=C(C#N)C#N)C(=O)N2CCc1ccccc1	103%
CCOC(=O)c1[nH]c(C)c(C(=O)OCC(=O)N2c3ccccc3CC2C)c1C (stereo unspecified)	105%
CCOC(=O)N1CCN(S(=O)(=O)c2ccc(-n3cnnn3)cc2)CC1	93.2%
COc1cc(CO)c(C2(CO)CCCC2)cc1OC	101%
Cc1nn(C)c(C)c1C(C)NC(=O)c1ccc(OC2CCN(Cc3ccccn3)CC2)cc1 (stereo unspecified)	111%
Cc1ccc(CCNC(=O)c2ccc3nc4ccccc4c(=O)n3c2)cc1	112%
CCc1ccccc1NC(=O)CSc1nnc([C@@H](NC(=O)OC(C)(C)C)C(C)CC)o1 (stereo partly specified)	193% [may fluoresce violet] (active)
CCCS(=O)(=O)Nc1ccc(-c2cn3c(n2)SCC3)cc1	255% [may fluoresce violet] (active)
O=C(NCC(F)(F)F)Nc1nnc(C(F)(F)F)s1	90.6%
Cc1c(NC(=O)Nc2cccc([N+](=O)[O-])c2)c(=O)n(-c2ccccc2)n1C	103%
COc1ccc(CN2CCCC(N3CCc4ccccc4C3)C2)c(O)c1 (stereo unspecified)	104%
CCOC(=O)c1c(CN(C)C)n(-c2ccccc2)c2cc(Br)c(O)cc12	96.5%
COc1cc(Cl)c(C)cc1NC(=O)CSc1nnc(CN2CCCC2)o1	105%
O=C(Nc1ccc(F)cc1)C1CCCN(S(=O)(=O)c2ccc(-n3cnnn3)cc2)C1 (stereo unspecified)	106%
COc1ccc(CCNC(=O)CS(=O)(=O)Cc2nc(-c3ccc(C)cc3)oc2C)cc1OC	186% (active)
O=C(CCC(=O)N1CCN(S(=O)(=O)c2ccccc2)CC1)NC1CCCc2ccccc21 (stereo unspecified)	108%
COc1cccc(NC(=O)C(Sc2nnnn2C)c2ccccc2)c1 (stereo unspecified)	100%
CCOC(=O)c1cnc(SCC(=O)Nc2ccccc2C(=O)OC)nc1N	98.3%

SMILES	GFP response vs DMSO
CCCCNC(=O)C1(O)c2ccccc2NC(=O)N1c1ccc(Cl)cc1 (stereo unspecified)	108%
COc1ccc(-c2nnn(Cc3nc(N)nc(N4CCCCC4)n3)n2)cc1	107%
Fc1ccc(/C=N/Nc2nc(-c3cccnc3)nc3ccccc23)cc1	195% (active)
CC(=N\NC(=O)c1cc(Br)ccc1O)/C(=N/O)C(=O)Nc1ccccc1	102%
COc1ccc(OC)c(NC(=O)CSc2nc(-c3ccccc3)cc(=O)[nH]2)c1	107%
O=C1N(Cc2ccc3c(c2)OCO3)c2ccccc2C1(O)c1c[nH]c2ccccc12 (stereo unspecified)	104%
CC12c3ccccc3C(c3ccccc31)C1C(=O)N(Cc3cccnc3)C(=O)C12 (stereo unspecified)	107%
C/C(Cl)=C\Cn1c(Nc2cccc(C)c2)nc2c1c(=O)n(C)c(=O)n2C	91.5%
CCN(CCn1cccn1)C(=O)CC1C(=O)NCCN1Cc1cccc(OC)c1OC (stereo unspecified)	100%
O=C(CNC(=O)[C@@H]1Cc2ccccc2CN1)NC1CCCCC1	99.4%
O=c1c2c(nc3cc(-c4cccc(Cl)c4)[nH]n13)CCCC2	98.5%
COCCNC(=O)C(c1ccc(C)cc1)N(C(=O)CCC(=O)Nc1ccccn1)c1cccc(C)c1 (stereo unspecified)	107%
Cc1cccc(NC(=O)c2ccc3nsnc3c2)c1C	100%
O=C(COC(=O)/C=C/c1cccc(Cl)c1)NCCc1ccccc1	114%
COc1c(C)c2c(c(O)c1C/C=C(\C)CCC(=O)O)C(=O)OC2	297% [may fluoresce violet] (active)
CC(C)CC(CO)N1CCN(C(=O)c2ccc(Cl)cc2Cl)CCC1=O (stereo unspecified)	96.1%
CC12CCC(=O)N1C(C(=O)NCCN1C(=O)S/C(=C\c3ccccc3F)C1=O)CS2 (stereo unspecified)	107%
Cc1nn(Cc2ccccc2)c(C)c1NS(=O)(=O)c1ccccc1	111%
COc1ccc(NC(=O)CSc2nncc(=O)n2N)cc1OC	104%
Cc1cc(C)cc(NC(=O)COc2coc(CN3CCN(c4ccccc4)CC3)cc2=O)c1	105%
Cn1c(CCC(=O)OCC(=O)NCc2ccccc2Cl)nc(=O)c2ccccc21	99.4%
CCOc1cc2[nH]c(=O)n(CCC(=O)NCc3ccc(OC)cc3)c(=O)c2cc1OCC	223% [may fluoresce violet] (active)
O=S(=O)(NC1CC1)c1ccc(F)c(F)c1	101%
Cc1ccc(F)c(NC(=O)CCOc2ccccc2C)c1	96.5%
